Measurements taken from PubChem BioAssay.
A number with no mark means an inactive call. Where a call stands in place of a potency, no number is given. For some assays here: Potency and affinity values are given separately. Calls of active or inactive are those of the source. Unless noted, no rule for the calls is given here.

Tests used:
[1] = antimalarial activity against Dd2 strain (AID 2302;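 active = growth inhibition above 50% at the single 2 µM test dose, taken to imply half-maximal potency below 2 µM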); conditions: P. falciparum Dd2 in RBCs, LDH growth readout, 72 h; at 2 µM; hits give high values
[2] = human hepatoma cell viability loss – ATP luminescence, cytotoxicity control for P. falciparum antimalarial project, primary screen (AID 2303;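 active = inhibition above 50%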); conditions: HepG2 viability, 24-48 h, at 10 µM, hits give high values
[3] = biological target: L-lactate dehydrogenase (Plasmodium falciparum (isolate CDC / Honduras)) (UniProt Q27743); assay: PfLDH activity inhibition – cell lysate, 3D7 strain, counter-screen for P. falciparum growth inhibition project (AID 2304); conditions: P. falciparum 3D7 crude extract, LDH APAD/NBT absorbance; at 2 µM; hits give high values
Sequence of L-lactate dehydrogenase (Plasmodium falciparum (isolate CDC / Honduras)) (Q27743 whole entry, looked up): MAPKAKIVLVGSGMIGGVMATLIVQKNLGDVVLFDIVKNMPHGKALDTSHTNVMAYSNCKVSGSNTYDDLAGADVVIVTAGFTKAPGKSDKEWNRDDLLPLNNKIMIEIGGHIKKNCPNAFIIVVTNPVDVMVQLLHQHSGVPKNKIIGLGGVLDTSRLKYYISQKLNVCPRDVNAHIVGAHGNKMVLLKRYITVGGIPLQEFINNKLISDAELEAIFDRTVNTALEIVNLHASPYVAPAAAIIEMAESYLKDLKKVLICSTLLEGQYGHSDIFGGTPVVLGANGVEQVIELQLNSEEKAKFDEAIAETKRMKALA

[4] = inhibition of 3D7 malaria parasite growth – strain 3D7 (AID 2306); conditions: P. falciparum 3D7 erythrocytic growth, LDH absorbance, 72 h; at 2 µM; hits give high values
[5] = biological target: Calcium-dependent protein kinase 1 (Plasmodium falciparum (isolate 3D7)) (UniProt P62344); assay: PfCDPK1 kinase inhibitors, biochemical, TCAMS library (AID 1159585; cut-off not given, nearly all actives have IC50 up to about 0.98 µM;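 also: inhibitors leave more ATP so luminescence rises with inhibition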); conditions: recombinant PfCDPK1, Kinase-Glo ATP depletion luminescence
Sequence of Calcium-dependent protein kinase 1 (Plasmodium falciparum (isolate 3D7)) (P62344 whole entry, looked up): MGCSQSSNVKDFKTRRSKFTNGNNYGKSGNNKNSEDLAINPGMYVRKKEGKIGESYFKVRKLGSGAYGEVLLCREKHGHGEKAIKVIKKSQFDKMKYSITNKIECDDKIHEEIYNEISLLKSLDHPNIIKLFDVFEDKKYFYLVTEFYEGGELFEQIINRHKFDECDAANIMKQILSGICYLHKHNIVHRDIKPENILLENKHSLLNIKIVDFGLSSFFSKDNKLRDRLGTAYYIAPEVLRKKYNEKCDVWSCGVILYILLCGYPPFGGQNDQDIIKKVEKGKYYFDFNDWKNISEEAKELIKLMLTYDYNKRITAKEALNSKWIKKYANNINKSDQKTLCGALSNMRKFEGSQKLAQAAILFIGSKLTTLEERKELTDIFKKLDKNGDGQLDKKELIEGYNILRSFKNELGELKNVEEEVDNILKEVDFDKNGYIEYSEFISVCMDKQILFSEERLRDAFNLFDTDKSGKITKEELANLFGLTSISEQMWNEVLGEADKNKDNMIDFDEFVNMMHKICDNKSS

[6] = biological target: Plasmodium falciparum protein kinase 6 (PK6, PF3D7_1337100) (UniProt Q8IDW1); assay: PfPK6 kinase inhibitors, biochemical, TCAMS library (AID 1159586); conditions: recombinant PfPK6, Kinase-Glo ATP depletion luminescence
Sequence of Plasmodium falciparum protein kinase 6 (PK6, PF3D7_1337100) (Q8IDW1 1-305): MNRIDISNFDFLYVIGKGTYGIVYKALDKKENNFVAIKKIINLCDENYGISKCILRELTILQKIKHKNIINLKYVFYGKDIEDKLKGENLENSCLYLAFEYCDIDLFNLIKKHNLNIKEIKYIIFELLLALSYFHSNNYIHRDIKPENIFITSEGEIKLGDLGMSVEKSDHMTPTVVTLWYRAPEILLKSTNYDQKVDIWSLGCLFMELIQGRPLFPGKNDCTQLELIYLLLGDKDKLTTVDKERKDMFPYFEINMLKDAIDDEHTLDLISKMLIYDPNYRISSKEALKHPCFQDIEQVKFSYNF

[7] = biological target: Protein kinase 7 (PK7), Plasmodium falciparum 3D7 (PF3D7_0213400) (UniProt Q7YTF7); assay: inhibition of Plasmodium PK7 catalytic activity – biochemical, TCAMS antimalarial set, Kinase-Glo luminescence (AID 1159587); conditions: recombinant PfPK7, Kinase-Glo ATP depletion luminescence
Sequence of Protein kinase 7 (PK7), Plasmodium falciparum 3D7 (PF3D7_0213400) (Q7YTF7 1-343): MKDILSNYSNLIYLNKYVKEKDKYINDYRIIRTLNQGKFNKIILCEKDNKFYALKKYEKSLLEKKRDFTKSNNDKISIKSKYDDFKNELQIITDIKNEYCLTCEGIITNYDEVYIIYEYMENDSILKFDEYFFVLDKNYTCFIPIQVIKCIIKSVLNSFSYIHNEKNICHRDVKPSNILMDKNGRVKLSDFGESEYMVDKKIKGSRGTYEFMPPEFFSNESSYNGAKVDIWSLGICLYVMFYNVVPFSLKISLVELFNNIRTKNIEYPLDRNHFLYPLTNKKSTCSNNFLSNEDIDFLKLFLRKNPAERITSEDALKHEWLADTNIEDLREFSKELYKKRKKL

[8] = biological target: Calcium-dependent protein kinase 4 (Plasmodium falciparum (isolate 3D7)) (UniProt Q8IBS5); assay: PfCDPK4 kinase inhibitors, biochemical, TCAMS library (AID 1159588; cut-off not given, nearly all actives have IC50 up to about 0.91 µM); conditions: recombinant PfCDPK4, Kinase-Glo ATP depletion luminescence
Sequence of Calcium-dependent protein kinase 4 (Plasmodium falciparum (isolate 3D7)) (Q8IBS5 whole entry, looked up): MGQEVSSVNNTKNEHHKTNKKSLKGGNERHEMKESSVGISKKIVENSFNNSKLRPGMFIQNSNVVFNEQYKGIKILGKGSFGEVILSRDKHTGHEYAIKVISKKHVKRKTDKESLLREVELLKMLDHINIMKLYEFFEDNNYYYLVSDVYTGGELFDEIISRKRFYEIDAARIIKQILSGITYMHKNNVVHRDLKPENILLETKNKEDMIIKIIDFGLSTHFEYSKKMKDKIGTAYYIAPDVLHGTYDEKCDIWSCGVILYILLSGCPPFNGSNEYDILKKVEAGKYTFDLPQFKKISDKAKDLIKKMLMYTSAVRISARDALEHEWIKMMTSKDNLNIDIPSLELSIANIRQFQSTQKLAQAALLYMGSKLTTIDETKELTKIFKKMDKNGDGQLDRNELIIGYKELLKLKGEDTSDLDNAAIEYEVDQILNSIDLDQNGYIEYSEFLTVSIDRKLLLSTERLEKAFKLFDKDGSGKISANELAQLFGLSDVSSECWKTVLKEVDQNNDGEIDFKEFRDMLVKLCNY

| Compound | growth inhibition [1] | inhibition [2] | inhibition [3] [%] | growth inhibition [4] | outcome [5] | outcome [6] | outcome [7] | outcome [8] |
| --- | --- | --- | --- | --- | --- | --- | --- | --- |
| Clc1cccc(CNC2CCN(CC3CCCCC3)CC2)c1 | 24% | 4% | -2 | 97% (active) | inactive | inactive | inactive | inactive |
| CCN(CC)CCOc1ccc(N(Cc2ccc(C(C)(C)C)cc2)C(=O)c2ccc(Cc3ccccc3)cc2)cc1OC | 73% (active) | 5% | 0 | 99% (active) | inactive | inactive | inactive | inactive |
| CC1CCc2c(C(=O)N3CCc4ccccc4C3)csc2C1 (stereo not given) | 75% (active) | 9% | -3 | 99% (active) | inactive | inactive | inactive | inactive |
| O=C(NCCCCN1CCC(c2ccc3c(c2OCCN2CCCC2=O)CCCC3)CC1)c1ccc(-c2ccc(C(F)(F)F)cc2)cc1 | 1% | 56% (active) | 1 | 88% (active) | inactive | inactive | inactive | inactive |
| CCNC(=O)N1CCc2ccc(Oc3nc(NCc4ccccc4OC)ncc3C)cc2CC1 | 76% (active) | -9% | -9 | 83% (active) | inactive | inactive | inactive | inactive |
| FC(F)(F)c1ccc2c(NN=Cc3cccc(Cl)c3)ccnc2c1 | 59% (active) | 7% | -3 | 93% (active) | inactive | inactive | inactive | inactive |
| Cc1cc(NC(=O)N=C(N)N)ccc1Cl | 15% | 11% | 2 | 100% (active) | inactive | inactive | inactive | inactive |
| CCOc1cc(C(C)C)ccc1N1CCN(CCCCNC(=O)c2ccc(NC(=O)c3ccc(Cl)cc3)cc2)CC1 | 97% (active) | 28% | 4 | 101% (active) | inactive | inactive | inactive | inactive |
| CN1CCN(CCCCCCNc2c3ccccc3nc3ccccc23)CC1 | -4% | 35% | -3 | 101% (active) | inactive | inactive | inactive | inactive |
| CN(Cc1cccc(O)c1)C1CCCN(c2cc(NC(=O)c3ccc(F)cc3)ccn2)C1 (stereo not given) | 12% | 8% | -2 | 91% (active) | inactive | inactive | inactive | inactive |
| C=CCOC(=O)N1CCC(CNCc2ccc(-c3cccc(-c4nc5c(C)cccc5[nH]4)c3)cc2)C1 (stereo not given) | 99% (active) | 25% | -5 | 102% (active) | inactive | inactive | inactive | inactive |
| COc1ccc2nccc([C@@H](O)CN3CC[C@H](NCc4cnc5c(c4)NC(=O)CS5)[C@H](F)C3)c2c1 | 90% (active) | -4% | -2 | 90% (active) | inactive | inactive | inactive | inactive |
| NC(N)=NN=CC(=O)Nc1ccc(Cl)cc1 | 2% | 5% | -1 | 101% (active) | inactive | inactive | inactive | inactive |
| CC(=O)c1ccc2nc[nH]c(=O)c2c1 | 99% (active) | 79% (active) | -1 | 96% (active) | inactive | inactive | inactive | inactive |
| CCCCCCNC(=O)C1Cc2c([nH]c3ccc(C)cc23)C2(CCN(Cc3ccccc3)CC2)N1 (stereo not given) | 25% | 25% | 6 | 84% (active) | inactive | inactive | inactive | inactive |
| NC(=O)CNC(=O)CCCN=C(N)N | -2% | 20% | 5 | 101% (active) | inactive | inactive | inactive | inactive |
| Cc1noc(C)c1-c1cccc(CNCc2cccc(-c3ccc(-c4nc5c(C)cccc5[nH]4)s3)c2)c1 | 75% (active) | 22% | 1 | 102% (active) | inactive | inactive | inactive | inactive |
| Nc1nc(N)c2c(ccc3nccc32)[nH]1 | -1% | 58% (active) | 8 | 88% (active) | inactive | inactive | inactive | inactive |
| c1ccc(Oc2ccc(Nc3ccnc4ccc(-c5ccccn5)cc34)cc2)cc1 | 10% | 4% | -5 | 80% (active) | inactive | inactive | inactive | inactive |
| CCc1ccc2nc(-c3ccc(F)cc3)nc(SCC(=O)Nc3sc(C)c(C)c3C#N)c2c1 | 5% | -15% | 1 | 98% (active) | inactive | inactive | inactive | inactive |

| Compound | growth inhibition [1] | inhibition [2] | inhibition [3] [%] | growth inhibition [4] | outcome [5] | outcome [6] | outcome [7] | outcome [8] |
| --- | --- | --- | --- | --- | --- | --- | --- | --- |
| CN(C)CCN(Cc1ccccc1-c1ccc(CNCCc2ccccc2)cc1)C(=O)c1ccccc1 | 97% (active) | 81% (active) | -3 | 95% (active) | inactive | inactive | inactive | inactive |
| N=c1c(C(=O)NCc2ccccc2)cc2c(=O)n3ccccc3nc2n1CCc1ccccc1 | 25% | 5% | -6 | 99% (active) | inactive | inactive | inactive | inactive |
| COC(=O)c1ccc2nc(-c3ccc(C(=O)NC4CCN(Cc5ccccc5)CC4)s3)[nH]c2c1 | 71% (active) | -7% | -4 | 99% (active) | inactive | inactive | inactive | inactive |
| C[C@@H](COc1ccccc1)NCC(O)c1ccc([N+](=O)[O-])c(OCc2ccccc2)c1 (stereo not given in full) | 64% (active) | 5% | 7 | 93% (active) | inactive | inactive | inactive | inactive |
| O=C1COc2ccc(S(=O)(=O)N3CCC[C@@H]3CCN3CCC(c4c[nH]c5cnccc45)CC3)cc2N1 | 6% | -8% | 1 | 101% (active) | inactive | inactive | inactive | inactive |
| COc1cc2c(cc1N(C(C)C)S(=O)(=O)c1sc3ccc(Cl)cc3c1C)CCNCC2 | 70% (active) | 98% (active) | -3 | 91% (active) | inactive | inactive | inactive | inactive |
| ON=C(c1nc2ccccc2[nH]1)c1nc2ccccc2[nH]1 | 68% (active) | 36% | 6 | 93% (active) | inactive | inactive | inactive | inactive |
| Cn1ccc(C(=O)Nc2ccc3c(c2)CN(Cc2ccc(N4CCCC4)o2)CCC3)n1 | 72% (active) | 19% | 4 | 80% (active) | inactive | inactive | inactive | inactive |
| COc1cccc(CC(=O)N2CCC(n3c(C)nc4ccc(F)cc43)CC2)c1 | 99% (active) | -8% | -3 | 100% (active) | inactive | inactive | inactive | inactive |
| COc1ccc2nc(C)cc(NCc3cccc4ccccc34)c2c1 | 72% (active) | 28% | -7 | 102% (active) | inactive | inactive | inactive | inactive |
| CC(C)NCc1ccc(-c2cccc(NC(=O)c3ccc(F)cc3)c2)cc1 | 7% | 28% | 6 | 91% (active) | inactive | inactive | inactive | inactive |
| CCCc1cc(N2CCC(N3CCCC3)CC2)nc(Nc2ccc(OC)cc2)n1 | 14% | 15% | 6 | 94% (active) | inactive | inactive | inactive | inactive |
| COc1ccc(C(=O)N2CCN(c3ccc([N+](=O)[O-])c(NC4CC4)c3)CC2)cc1Br | 68% (active) | 6% | 5 | 99% (active) | inactive | inactive | inactive | inactive |
| COc1ccc2c(NN=Cc3cccc(C)n3)cc(-c3ccccc3)nc2c1 | 25% | -7% | 3 | 97% (active) | inactive | inactive | inactive | inactive |
| CC(C)(C)c1nn(-c2ccccc2)c2[nH]c(=O)c(CNC3CCCC3)cc12 | 70% (active) | 7% | 5 | 100% (active) | inactive | inactive | inactive | inactive |
| O=C(Nc1cccc(-c2cccc(-c3nc4ccc(F)cc4[nH]3)c2)c1)c1cnc[nH]1 | 87% (active) | 13% | -1 | 100% (active) | inactive | inactive | inactive | inactive |
| COc1ccc(-c2ccccc2CNC2Cc3ccccc3C2)cc1S(=O)(=O)NCCN1CCCC1 | 47% | 18% | -3 | 96% (active) | inactive | inactive | inactive | inactive |
| O=C(NCC1CCN(Cc2ccsc2)C1)c1cc(-c2cccc(C(F)(F)F)c2)cs1 (stereo not given) | 15% | 37% | -2 | 98% (active) | inactive | inactive | inactive | inactive |
| Cc1nc2nc(N)nc(N)c2c(C)c1Cc1ccccc1 | 0% | 62% (active) | 3 | 95% (active) | inactive | inactive | inactive | inactive |
| COc1ccc(Nc2nc(N)c3cc(OC)c(OC)cc3n2)cc1OC | 5% | -4% | -7 | 99% (active) | inactive | inactive | inactive | inactive |
